Shn3 3UTR inh – Schnurri-3 reporter inhibition in Clone20 osteoblasts | Clone20 osteoblast Shn3 3'UTR firefly luciferase, 24 h | inhibition, % at 12.5 µM | 360,000 compounds, 0.52% hits | AID 588674;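 active = mean inhibition of at least 75% with every replicate also reaching 75%; inconclusive = mean inhibition at least 75% but some replicate below; inactive = mean inhibition below 75%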
ABHD5-PLIN5 inh – ABHD5-PLIN5 protein interaction inhibition; 360,000 compounds, 0.78% hits; Split G. princeps luciferase complementation, luminescence, 4 h; Q00G26+Q8WTS1; inhibition, % at 4 µM;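 active = inhibition above the mean inhibition across every tested compound plus 3 SD, cut at about 22% in these data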
Target sequence (Q00G26 whole entry, looked up): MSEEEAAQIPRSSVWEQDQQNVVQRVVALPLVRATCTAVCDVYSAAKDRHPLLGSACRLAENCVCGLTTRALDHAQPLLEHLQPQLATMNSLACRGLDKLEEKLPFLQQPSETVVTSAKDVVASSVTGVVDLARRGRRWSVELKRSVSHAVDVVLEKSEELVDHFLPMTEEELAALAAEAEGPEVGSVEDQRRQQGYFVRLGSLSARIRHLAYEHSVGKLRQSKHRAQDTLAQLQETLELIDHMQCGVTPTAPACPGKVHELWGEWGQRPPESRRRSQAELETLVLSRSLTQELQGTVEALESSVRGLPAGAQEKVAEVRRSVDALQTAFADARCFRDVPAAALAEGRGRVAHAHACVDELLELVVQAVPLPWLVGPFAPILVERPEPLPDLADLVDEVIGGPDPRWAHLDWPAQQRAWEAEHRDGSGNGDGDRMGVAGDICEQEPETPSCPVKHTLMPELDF
Target sequence (Q8WTS1 whole entry, looked up): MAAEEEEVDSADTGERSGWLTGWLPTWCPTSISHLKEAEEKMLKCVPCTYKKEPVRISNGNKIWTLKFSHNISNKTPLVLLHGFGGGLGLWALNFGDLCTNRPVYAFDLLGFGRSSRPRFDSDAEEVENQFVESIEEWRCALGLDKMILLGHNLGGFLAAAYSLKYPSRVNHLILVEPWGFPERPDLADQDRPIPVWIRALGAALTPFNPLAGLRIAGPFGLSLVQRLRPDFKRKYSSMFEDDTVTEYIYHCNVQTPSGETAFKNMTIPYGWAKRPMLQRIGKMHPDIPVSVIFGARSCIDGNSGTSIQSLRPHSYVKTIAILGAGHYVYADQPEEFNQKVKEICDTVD
TRPM1 prom inh – MITF TRPM1 promoter inhibition in SK-MEL-5 cells; SK-MEL-5 TRPM1 promoter luciferase, 24 h; AID 488899; 330,000 compounds, 0.83% hits; inhibition, % at 12.5 µM;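 active = mean inhibition across replicates of 60% or more, whatever share of single replicates reaches that level; inconclusive = some that reach 60%, reason not given; inactive = mean inhibition across replicates below 60%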
Peg3 prom inh – Peg3 promoter activity inhibition; HeLa PEG-Prom luciferase reporter, luminescence, overnight; inhibition, % at 20 µM; 360,000 compounds, 1.7% hits;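 active = inhibition of at least 50% at 20 µM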
EWS-Fli inh – blocks EWS/Fli oncoprotein-driven transcription | inhibition, % at 12.6 µM | A673 NR0B1-luciferase reporter, viability-normalised | 350,000 compounds, 0.67% hits;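 active = mean inhibition of at least 50% after viability correction, with every replicate also passing that limit; inconclusive = mean reaches 50% but only one of two replicates passes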;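 note: firefly luciferase signal divided by Alamar Blue viability fluorescence both relative to DMSO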
PAX8 reporter – lowers PAX8-driven luciferase in RMG-I cells; RMG-I TPO-luciferase reporter, SteadyGlo, 24 h; inhibition, % at 12.6 µM; 360,000 compounds, 1.2% hits; AID 652154;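 active = mean replicate inhibition at least 60% with every replicate also reaching 60%; inconclusive = only one of the two criteria is met; inactive = mean below 60% and not all replicates reaching 60%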;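 note: luciferase light reporting Pax8 driven TPO promoter activity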
A number is an active result; – = inactive; ? = inconclusive; · = no result shown. An excerpt weighted towards active compounds, which were near 3% of everything screened.

SMILES	Shn3 3UTR inh	ABHD5-PLIN5 inh	TRPM1 prom inh	Peg3 prom inh	EWS-Fli inh	PAX8 reporter
CC(=O)Nc1cccc(Oc2ncnc3scc(-c4ccccc4)c23)c1	–	–	–	–	·	–
CC(C)CC1C(=O)N(Cc2cn(CCC3OCCCO3)nn2)CCS(=O)(=O)N1Cc1ccc(-c2ccc(Cl)c(Cl)c2)cc1 (stereo not drawn)	–	–	·	56	–	–
C[C@H]1CCCCO[C@H](CN(C)Cc2ccc(Cl)c(Cl)c2)[C@@H](C)CN([C@@H](C)CO)C(=O)c2cc(NC(=O)Nc3ccc(F)cc3)ccc2O1	·	·	·	·	–	92
CCOc1ccc2c(c1)C(C)=CC(C)(C)N2S(=O)(=O)c1ccc(NC(C)=O)cc1	–	–	–	–	–	87.7
Cc1c(CCOC(=O)CC23CC4CC(CC(C4)C2)C3)sc[n+]1CC(=O)c1ccccc1	–	–	–	61.5	–	–
COc1ccccc1C(=O)Nc1c(C(=O)N(CCN(C)C)Cc2ccco2)oc2ccccc12	–	22.5	–	92.3	·	–
CN(C)c1ccc(/C=C/c2c([N+](=O)[O-])c(=O)n(C)c(=O)n2C)cc1	–	–	–	–	–	–
CO[C@H]1CN(C)C(=O)c2ccc(NC(=O)Nc3ccc(Cl)cc3)cc2OC[C@@H](C)NC[C@H]1C	·	·	·	·	–	·
Cn1c(=O)c([N+](=O)[O-])c(Cl)c2ccccc21	97	34	95	105	61	101
Clc1ccc(Cc2noc(CN3CCN(c4ccccc4)CC3)n2)c(Cl)c1	–	–	–	54.5	·	·
Cc1cccc(-c2ccc([C@H]3[C@@H](CO)N4CCCCN(S(=O)(=O)c5cccc(C)c5)C[C@H]34)cc2)c1	·	·	·	·	–	–
CCOC(=O)C1=C(CCl)NC(=O)NC1c1ccc2c(c1)OCO2 (stereo not drawn)	–	–	69.0	–	–	–
C[C@H]1CN([C@@H](C)CO)S(=O)(=O)c2ccc(C3=CCCC3)cc2O[C@@H]1CN(C)C(=O)CN(C)C	·	·	·	·	–	·
CCCCC1Cc2[nH]c(=S)[nH]c(=O)c2C(c2ccc(F)cc2)O1 (stereo not drawn)	–	–	·	–	–	95.3
N#C[C@H]1[C@@H](c2ccc(C#Cc3ccccc3F)cc2)[C@@H](CO)N1C(=O)C1CCCCC1	·	·	·	·	–	82
CCC(=O)N1C[C@H](C)[C@@H](OC)CN(C)C(=O)c2cc(NC(=O)C3CCCCC3)ccc2OC[C@@H]1C	·	·	·	·	–	–
Cc1ccc(-n2c(SCC(=O)N/N=C/c3c(C)nn(-c4ccccc4)c3C)nc3ccccc3c2=O)cc1	–	–	–	–	–	–
CN1c2ccc(C#Cc3cccnc3)cc2[C@@H]2[C@@H](CCN2C(=O)Cc2cccnc2)[C@@H]1CO	·	·	·	·	–	88
N#Cc1c(N)nc(Sc2ccc(Cl)cc2)c(C#N)c1-c1ccccc1Cl	–	–	–	52	–	–
CO[C@H]1CN(C)C(=O)c2cc(NS(C)(=O)=O)ccc2OC[C@@H](C)N(Cc2ccccn2)C[C@@H]1C	·	·	·	·	–	·
C[C@H]1CCCCO[C@H](CN(C)C(=O)Nc2ccc(F)cc2)[C@@H](C)CN([C@@H](C)CO)C(=O)c2cc(NS(=O)(=O)c3ccc(Cl)cc3)ccc2O1	·	·	·	·	–	–
COc1cc(/C=C2/SC(=Nc3ccc(O)cc3)NC2=O)ccc1O	–	–	–	–	54	–
CCCn1c(CN2CCN(C(=O)OCC)CC2)nc2cc(NC(=O)CC)ccc21	–	–	–	–	59	–
COc1cccc(CNc2nc(NCC3CC3)nc3ccsc23)c1	86	–	·	–	–	–
CCOC(=O)CSC1=NC(=O)/C(=C/c2ccc(Br)cc2)S1	–	–	–	74.5	–	–
SMILES	Shn3 3UTR inh	ABHD5-PLIN5 inh	TRPM1 prom inh	Peg3 prom inh	EWS-Fli inh	PAX8 reporter
CCCN(CCC)c1nc(-c2ccccn2)nc2ccccc12	–	–	–	52	–	–
CC1(Cc2ccc(OC(F)(F)F)cc2)C(=O)Nc2ccc(S(=O)(=O)NC3CCCCC3)cc21 (stereo not drawn)	–	–	·	–	–	90
COc1ccc(NC(=O)N(C)C[C@@H]2Oc3ccc(NC(=O)Nc4c(C)noc4C)cc3CC(=O)N([C@H](C)CO)C[C@H]2C)cc1	·	·	·	·	–	–
O=C(Nc1nc(-c2ccccc2)cs1)c1ccc2c(=O)n3c(nc2c1)CCCCC3	–	–	–	74	–	–
C[C@H]1CN([C@@H](C)CO)C(=O)Cc2cc(NC(=O)CCCN(C)C)ccc2O[C@@H]1CN(C)C(=O)Nc1ccc2c(c1)OCO2	·	·	·	·	·	–
CCC(=O)N(C)C[C@@H]1Oc2cc(-c3ccccc3F)ccc2S(=O)(=O)N([C@H](C)CO)C[C@@H]1C	·	·	·	·	–	·
C[C@H]1CCCCO[C@H](CN(C)C)[C@@H](C)CN([C@@H](C)CO)C(=O)c2cc(NC(=O)Cc3ccccc3)ccc2O1	·	·	·	·	–	–
COc1ccc(C)cc1S(=O)(=O)N(C)CC(=O)N1CCCCCC1	–	–	–	75	·	·
CC(=O)Nc1ccccc1C(=O)C(=O)Nc1ccc(C)c(C)c1	–	–	–	–	–	–
C[C@@H]1CN([C@@H](C)CO)C(=O)c2cccc(NC(=O)c3cnccn3)c2O[C@H]1CN(C)C(=O)Nc1ccc(C(F)(F)F)cc1	·	·	·	·	–	–
COc1cc(C(C)=O)ccc1OCC(=O)NC(=O)Nc1ccc(C)cc1C	–	–	–	–	–	–
CCCC#Cc1ccc([C@@H]2[C@@H](CO)N3C(=O)CN(C(=O)c4cccnc4)C[C@H]23)cc1	·	·	·	·	–	·
Oc1ccc(C=NNc2ccccn2)c(O)c1	86.1	–	–	–	–	–
O=C(/C=C/c1ccc([N+](=O)[O-])s1)N1CCN(c2ccccc2)CC1	–	–	–	–	–	–
O=C(C[C@@H]1CC[C@H]2[C@@H](COC[C@@H](O)CN2S(=O)(=O)c2ccc(F)cc2)O1)NCC1CCCCC1	·	·	·	·	–	–
O=C(O)/C=C/C(=O)N1N=C(c2ccco2)CC1c1ccco1 (stereo not drawn)	–	–	·	–	–	–
COc1ccc(C(=O)Nc2ccc3c(c2)OC[C@@H](C)N(C)C[C@H](C)[C@@H](OC)CN(C)C3=O)cc1	·	·	·	·	–	–
O=C(CSc1n[nH]c(-c2ccccn2)n1)Nc1ccc(Cl)cc1	–	–	–	53	–	–
C#CCOCCOCCOCCNc1nc(N2CCOCC2)nc(N2CCN(C(=O)CCCCCCCCCCNC(=O)Cn3cc(CCCCCN)nn3)CC2)n1	–	–	–	–	–	–
Cc1cc(Sc2nc(N)ncc2[N+](=O)[O-])ncn1	–	–	–	78.9	–	–
CCOC(=O)N1C(=O)[C@](c2ccc(Cl)cc2)(C(C)C)N1C(=O)OCC	–	–	–	68	–	–
Cc1ccc(CN2CCN(C(=O)C3CCCO3)CC2)cc1 (stereo not drawn)	–	–	–	–	·	·
CC(Nc1ncnc2ccccc12)c1ccccc1 (stereo not drawn)	88	–	–	–	–	–
COc1ccccc1-c1cc(C(F)(F)F)nc(S(=O)(=O)CCCC(=O)NCc2ccc(F)cc2)n1	88	–	90	107	–	–
CCOc1ccc(-n2c(SCc3cc(=O)oc4cc(C)ccc34)nnc2-c2cccnc2)cc1	–	–	–	–	–	65
Cc1ccc(CNC(=O)c2ccc3c(=O)c(O)c(-c4ccc(C)cc4)[nH]c3c2)cc1	87	–	–	–	–	70
O=C(c1[nH]c(C(F)(F)F)nc1-c1ccccc1)N1CCN(c2cccc(C(F)(F)F)n2)CC1	–	–	·	–	54.6	–
Cc1ccc(-c2ccc3c(c2)O[C@H](CN(C)C(=O)CN(C)C)[C@@H](C)CN([C@H](C)CO)S3(=O)=O)cc1	·	·	·	·	–	·
C[C@@H]1CN([C@H](C)CO)C(=O)c2cc(N(C)C)ccc2O[C@@H]1CN(C)Cc1ccc(C(=O)Nc2ccccc2N)cc1	·	·	·	·	74	–

From PubChem BioAssay
